From PubChem
Rows were chosen to be rich in hits. Some 3.1% of all compounds tested hit in one or more screens of this group.
TrxR1 substrate: rat thioredoxin reductase 1 substrate activity. purified TrxR1 substrate turnover, NADPH consumption readout. Potency, µM (doses to about 114 µM), for the others: top-dose activity change, negative = substrate turnover. 390,000 tested, 0.01% active. AID 588456; also: % is scaled to controls: 0 for no effect and ±100 for the full control effect; nearly all actives have a fitted effect of over 50% in size
Target sequence (O89049 whole entry, looked up): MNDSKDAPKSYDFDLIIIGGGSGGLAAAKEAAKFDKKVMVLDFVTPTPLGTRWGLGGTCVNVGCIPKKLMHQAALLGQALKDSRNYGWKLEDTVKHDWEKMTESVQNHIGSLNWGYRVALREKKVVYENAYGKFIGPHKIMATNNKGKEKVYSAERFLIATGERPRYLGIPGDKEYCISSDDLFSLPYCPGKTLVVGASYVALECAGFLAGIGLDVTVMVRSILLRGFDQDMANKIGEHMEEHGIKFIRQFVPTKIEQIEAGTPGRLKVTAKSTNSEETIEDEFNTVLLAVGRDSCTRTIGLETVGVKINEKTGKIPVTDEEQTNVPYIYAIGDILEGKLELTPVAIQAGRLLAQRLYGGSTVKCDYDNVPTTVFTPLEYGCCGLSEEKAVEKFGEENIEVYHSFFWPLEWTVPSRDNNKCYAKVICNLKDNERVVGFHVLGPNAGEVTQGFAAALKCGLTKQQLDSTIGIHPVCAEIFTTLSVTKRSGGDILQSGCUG
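Rat TrxR1, dispensed at 90 nM, was prereduced with 400 uM NADPH (final) for 5 min at ~22 deg C, then incubated with compound 15 min before 400 uM selenite. A first-read NADPH fluorescence drop versus no-compound background flagged substrates.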
Nrf2 block: Nrf2 pathway inhibition | A549 ARE-Fluc reporter, luciferase luminescence, 18-24 h | Potency, µM (series often up to 46 µM), without a hit: at the top dose activity change, negative = inhibition, most hits filed as inhibitors | 360,000 tested, 2.1% active; also: % is scaled to controls: 0 for no effect and ±100 for the full control effect; nearly all actives have a fitted effect of over 60% in size
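Nrf2 activity is the BugLite luminescence, read 15 min after reagent at room temperature, following CellTiter-Fluor cytotoxicity readout (30 min, 37C). Compound titrations were applied for 18-24 h to 5000 A549 ARE_Fluc cells/well in 5% FBS OPTI-MEM.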
TrxR1 inh: blocks rat thioredoxin reductase 1; Potency, µM (top dose mostly 114 µM), without a hit: top-dose activity change, negative = inhibition, most hits filed as inhibitors; 390,000 tested, 1% active; O89049; AID 588453; recombinant rTrxR1, NADPH fluorescence consumption, selenite substrate; also: % is scaled to controls: 0 for no effect and ±100 for the full control effect; nearly all actives have a fitted effect of over 65% in size
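Rat TrxR1 (90 nM in the dispensed reagent) was pre-reduced with 400 uM NADPH for 5 min at room temperature, then incubated with compound for 15 min. After 400 uM selenite was added, NADPH fluorescence (Ex 340/Em 450 nm) was followed for 8 min.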
IDH1 R132H inh: blocks human mutant IDH1 R132H enzyme | IDH1-R132H enzyme, NADPH consumption, diaphorase/resazurin fluorescence | Potency, µM (doses to about 76.6 µM), inactives show at the highest dose activity change, negative = inhibition, usual class: inhibitors | 390,000 tested, 0.093% active; also: % is scaled to controls: 0 for no effect and ±100 for the full control effect; nearly all actives have a fitted effect of over 65% in size
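IDH1-R132H (0.5 ug/mL dispensed) in pH 7.5 Tris buffer was preincubated 30 min with compound, then given a substrate mix of 0.016 mM NADPH and 2 mM alpha-KG for 80 min at room temperature; remaining NADPH was read by diaphorase/resazurin fluorescence.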
A549 tox: counter-screen for Nrf2 inhibitors: cytotoxicity in A549 cells. A549 ARE-Fluc cells, CellTiter-Fluor viability, 18-24 h. Potency, µM (series often up to 46 µM), inactives show top-dose activity change, negative = cytotoxicity, most hits filed as inhibitors. 390,000 tested, 0.16% active. AID 504648; also: % is scaled to controls: 0 for no effect and ±100 for the full control effect
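A549 ARE-Fluc cells in 5% FBS OPTI-MEM, 5000 cells/well, rested 2 h then exposed to compounds in concentration-response for 18-24 h at 37 °C. Viability by CellTiter-Fluor fluorescence (Ex 405/Em 525) after 30 min; luciferase luminescence (BugLite, 15 min, RT) read afterwards.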
Mito fusion act: mitochondrial division inhibition or fusion activation; 320,000 tested, 0.23% active; S. cerevisiae fusion-defective mutant growth rescue, CellTiterGlo 48 h; Potency, µM (top dose mostly 46.1 µM), for inactives: at the top dose growth rescue (activation), usual class: activators; also: % of control where 0% means no effect; nearly all actives have a fitted effect of over 45% in size
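S. cerevisiae fusion-defective temperature-sensitive mutants (e.g. fzo1-1, mgm1-5) grown 48 h at 37C in YPEG (ethanol/glycerol non-fermentable) medium with 23 nl compound per well; growth rescue read as CellTiterGlo luminescence.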
* hit, by the source's call; ! = not active in a repeat; [ ] = remark or other dose. Calls follow the shape of the dose curve; as a rule, active = well fitted curve in the direction sought with a large enough effect; inconclusive = small, poorly fitted or top-dose-only effect, or another doubt; inactive = no such curve, though single readings can be large; an effect the other way counts as inactive or inconclusive. Potency is read from the fitted curve at half-maximal effect.

Screening CCOc1ccc(S(=O)(=O)Nc2ccc3c(c2)n(C)c(=O)n3C)cc1 returned TrxR1 substrate 3%, Nrf2 block 16µM*, TrxR1 inh 10%, IDH1 R132H inh 14%, A549 tox 2% and Mito fusion act 3%.
Screening O=C(CSc1ccc(-c2ccco2)nn1)Nc1ccccc1F returned TrxR1 substrate 8%, Nrf2 block 1%, TrxR1 inh 20µM*, IDH1 R132H inh -9%, A549 tox 2% and Mito fusion act 6%.
`CCCOc1ccccc1C1Oc2nc(SC)nnc2-c2ccccc2N1C(C)=O` (stereo not drawn) gave TrxR1 substrate -8%, Nrf2 block -21%, TrxR1 inh 3%, IDH1 R132H inh -3% and A549 tox 0%.
Cc1ccc(CNC(=O)CC(C)S(=O)(=O)c2ccc3c(c2)NC(=O)CS3)o1 (stereo not drawn) was read as TrxR1 substrate 3%, Nrf2 block inconclusive, TrxR1 inh 16µM*, IDH1 R132H inh 1%, A549 tox 3% and Mito fusion act -2%.
Screening CC(C)COc1ccc(C(=O)Nc2cc(S(=O)(=O)N3CCOCC3)ccc2N2CCCC2)cc1 returned TrxR1 substrate -6%, Nrf2 block 10%, TrxR1 inh 3%, IDH1 R132H inh -21%, A549 tox -3% and Mito fusion act 2%.
Screening CCCC(=O)NC(=S)Nc1ccc(N2CCN(C(=O)c3cccs3)CC2)cc1 returned TrxR1 substrate 10%, Nrf2 block 15µM*, TrxR1 inh inconclusive, IDH1 R132H inh -6%, A549 tox -17% and Mito fusion act 6%.
For Oc1ccc(NCc2ccc(OCc3ccccc3)cc2)cc1 the results were TrxR1 substrate -10%, Nrf2 block -13%, TrxR1 inh 28µM*!, IDH1 R132H inh 6%, A549 tox -5% and Mito fusion act -11%.
`COc1ccc(-c2cn(-c3ccc(OC)cc3)c3[n+]2-c2ccccc2CC3)cc1` gave TrxR1 substrate 9%, Nrf2 block inconclusive, TrxR1 inh 2%, IDH1 R132H inh 0%, A549 tox -5% and Mito fusion act 0%.
S=C(NCC1CCCO1)N1CCN(c2cccc(Cl)c2)CC1 (stereo not drawn) was read as TrxR1 substrate -5%[57.1 µM], Nrf2 block 21µM*, TrxR1 inh -24%, IDH1 R132H inh 3%, A549 tox -1% and Mito fusion act -4%.
CCNC(=S)N1CCN(C(c2ccccc2)c2ccccc2)CC1 was read as TrxR1 substrate -9%, Nrf2 block 26µM*, TrxR1 inh -15%, IDH1 R132H inh 0%, A549 tox -12% and Mito fusion act 24%.
`CCc1ccc(-c2nn(CC(=O)NCc3ccccc3)c3c2cnc2ccc(C)cc23)cc1` gave TrxR1 substrate 4%[57.1 µM], Nrf2 block 17%, TrxR1 inh 31%[57.1 µM], IDH1 R132H inh -7% and A549 tox 1%.
`COc1ccc(C(=O)CN2CCN(S(=O)(=O)c3cccc([N+](=O)[O-])c3)CC2)cc1OC` gave TrxR1 substrate -10%, Nrf2 block -13%, TrxR1 inh -19%, IDH1 R132H inh -7%, A549 tox -1% and Mito fusion act -7%.
`O=S(=O)(Nc1cccc2cccnc12)C1CC1` gave TrxR1 substrate 14%[0.457 µM], Nrf2 block -19%, TrxR1 inh -27% and A549 tox 1%.
`COc1ccc(S(=O)(=O)Cc2ccc(C(=O)N3CCOCC3)o2)cc1` gave TrxR1 substrate 4%, Nrf2 block 3%, TrxR1 inh 35µM*, IDH1 R132H inh 7%, A549 tox -2% and Mito fusion act -2%.
CC(C)Cn1c(N)c(C(=O)COC(=O)C2Cc3ccccc3CN2S(C)(=O)=O)c(=O)n(C)c1=O (stereo not drawn) was read as TrxR1 substrate -16%, Nrf2 block 21µM*, TrxR1 inh -13%, IDH1 R132H inh -6%, A549 tox -10% and Mito fusion act -2%.
`CC(C)(C)CN1CCN(Cc2nc(-c3ccc(F)cc3)cs2)CC1CCO` (stereo not drawn) gave TrxR1 substrate -3%[57.1 µM], Nrf2 block 21µM*, TrxR1 inh 11%[57.1 µM], IDH1 R132H inh 4%, A549 tox -10% and Mito fusion act -2%.
C=CCC[C@H](Cc1ccc(F)cc1)C(=O)OC[C@@H](Cc1c[nH]c2ccccc12)NC(=O)[C@H](CC=C)CC(=O)NCCO was read as TrxR1 substrate -11%, Nrf2 block -24%, TrxR1 inh 8%, IDH1 R132H inh 1% and A549 tox -12%.
`Cc1cc(C)c2c(C)nn(-c3ccccc3)c2n1` gave TrxR1 substrate 23%, Nrf2 block 19%, TrxR1 inh 6%, IDH1 R132H inh -3%, A549 tox 9% and Mito fusion act -1%.
`Cc1ccc(CN2CCSc3ccc(C(=O)N4CCN(c5ccccc5)CC4)cc32)cc1` gave TrxR1 substrate 12%, Nrf2 block -1%, TrxR1 inh 32%, IDH1 R132H inh -15% and A549 tox 9%.
Screening CN(C)c1cccc(C(=O)Nc2nc3ccccc3[nH]2)c1 returned TrxR1 substrate 11%, Nrf2 block inconclusive, TrxR1 inh 13%, IDH1 R132H inh 16%, A549 tox 0% and Mito fusion act -5%.
`COc1ccc(-n2c(/C=C(\C)O)nc(=O)c3c(C)cc(C)nc32)cc1` gave TrxR1 substrate -10%, Nrf2 block -17%, TrxR1 inh -10%, IDH1 R132H inh 8%, A549 tox -8% and Mito fusion act 20µM*.
For Cc1cc2c(cc3c(SCc4cccc(F)c4)nnc(C)n32)o1 the results were TrxR1 substrate -2%, Nrf2 block 14%, TrxR1 inh 11% and A549 tox 0%.
For O=C(c1ccoc1)N1CCC2(CC1)Oc1ccc(F)cc1C(=O)C21CC(c2ccc(Cl)cc2)=NO1 (stereo not drawn) the results were TrxR1 substrate -10%, Nrf2 block -7%, TrxR1 inh 71µM*, IDH1 R132H inh 8%, A549 tox -6% and Mito fusion act 10%.
Screening COc1ccc(NC(=S)NC2CCCC2)c(OC)c1 returned TrxR1 substrate -7%, Nrf2 block 1%, TrxR1 inh 2%[57.1 µM], IDH1 R132H inh 11%, A549 tox 15% and Mito fusion act -9%.
COC(=O)CSc1ccccc1C(=O)OC was read as TrxR1 substrate 4%, Nrf2 block 4%, TrxR1 inh 8%, IDH1 R132H inh 3%, A549 tox 3%[1.84 µM] and Mito fusion act -3%.
